The panel holds about 83,000 compounds, 20% with a hit somewhere; the sample as a whole holds those more often.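 Note: values are percent growth. 100 is the growth of untreated cells, values between 100 and 0 indicate rising inhibition; between -100 and 0 indicates cell death.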 The source made the active and inactive calls. Rule for the calls: active = growth percent below 10; inactive = the rest.
What was measured:
Assay in all cases: NCI-60 one-dose screen, 48 h (100 = growth as untreated, 0 = no growth, -100 = all killed)
Conditions in all cases: 10 µM unless noted
SR leukemia = test system: SR leukemia
OVCAR-8 ovarian = test system: OVCAR-8 ovarian
OVCAR-5 ovarian = test system: OVCAR-5 ovarian
OVCAR-4 ovarian = test system: OVCAR-4 ovarian
SK-OV-3 ovarian = test system: SK-OV-3 ovarian
OVCAR-3 ovarian = test system: OVCAR-3 ovarian
HS 578T breast = test system: HS 578T breast
NCI/ADR-RES ovarian = test system: NCI/ADR-RES ovarian
T-47D breast = test system: T-47D breast
BT-549 breast = test system: BT-549 breast
MDA-MB-435 melanoma = test system: MDA-MB-435 melanoma
SW-620 colon = test system: SW-620 colon
MCF7 breast = test system: MCF7 breast
HCT-116 colon = test system: HCT-116 colon
HCC-2998 colon = test system: HCC-2998 colon
KM12 colon = test system: KM12 colon
RPMI-8226 leukemia = test system: RPMI-8226 leukemia
IGROV1 ovarian = test system: IGROV1 ovarian

Measured: growth

O=C(Nc1cccc(C2=NCCN2)c1)c1ccc(-c2ccc(C(=O)Nc3cccc(C4=NCCN4)c3)cc2)cc1
inactive: SR leukemia 72.4% | OVCAR-8 ovarian 80.7% | OVCAR-5 ovarian 88.5% | OVCAR-4 ovarian 96.6% | SK-OV-3 ovarian 111% | OVCAR-3 ovarian 121% | HS 578T breast 97.6% | NCI/ADR-RES ovarian 104% | T-47D breast 58.5% | BT-549 breast 93.4% | MDA-MB-435 melanoma 57.4% | SW-620 colon 69.2% | MCF7 breast 18.5% | HCT-116 colon 72.7% | HCC-2998 colon 81.1% | KM12 colon 60.4%

O=C1Nc2ccccc2/C1=C\c1c(-c2ccccc2)nc2ccccn12
inactive: RPMI-8226 leukemia 66% | OVCAR-8 ovarian 68.9% | OVCAR-5 ovarian 68.2% | OVCAR-4 ovarian 78.8% | SK-OV-3 ovarian 30.5% | IGROV1 ovarian 46.3% | OVCAR-3 ovarian 11.9% | HS 578T breast 69.5% | T-47D breast 38.1% | BT-549 breast 45.3% | SW-620 colon 21.2% | MCF7 breast 19.6% | HCT-116 colon 20.6% | HCC-2998 colon 107% | KM12 colon 23.3%
active: NCI/ADR-RES ovarian -11.1% | MDA-MB-435 melanoma -42%

COc1cc2oc(-c3cccc(C(=O)Nc4ccc5c(c4)OCO5)c3)cc(=O)c2c(O)c1OC
active: OVCAR-4 ovarian 0.0679%
inactive: RPMI-8226 leukemia 79.8% | OVCAR-8 ovarian 30.6% | OVCAR-5 ovarian 88.9% | SK-OV-3 ovarian 91.4% | IGROV1 ovarian 81.6% | OVCAR-3 ovarian 89.5% | HS 578T breast 72.7% | NCI/ADR-RES ovarian 70.6% | T-47D breast 69.5% | BT-549 breast 84% | MDA-MB-435 melanoma 79.1% | SW-620 colon 84.5% | MCF7 breast 91.6% | HCT-116 colon 57% | HCC-2998 colon 105% | KM12 colon 70.6%

C=C1C(=O)O[C@H]2[C@H]1CC/C(COC(=O)NCC(C)c1ccc(CC(C)C)cc1)=C\CC[C@@]1(C)O[C@@H]21 (some centres undefined)
active: RPMI-8226 leukemia -35.7% | OVCAR-8 ovarian -51% | OVCAR-4 ovarian -43.8% | IGROV1 ovarian -69.5% | OVCAR-3 ovarian -85.5% | T-47D breast -50% | BT-549 breast -42.4% | MDA-MB-435 melanoma -88.7% | SW-620 colon -58.7% | HCT-116 colon -83% | KM12 colon -3.31%
inactive: OVCAR-5 ovarian 62.4% | SK-OV-3 ovarian 100% | HS 578T breast 16% | NCI/ADR-RES ovarian 28.6% | MCF7 breast 13.7% | HCC-2998 colon 59.5%

COc1cc(-c2csc(NC(=O)c3cc(F)cc(C(F)(F)F)c3)n2)cc(OC)c1OC
active: RPMI-8226 leukemia -4.32% | MDA-MB-435 melanoma -16.2%
inactive: OVCAR-8 ovarian 37.7% | OVCAR-5 ovarian 82.7% | OVCAR-4 ovarian 58.7% | SK-OV-3 ovarian 54.3% | IGROV1 ovarian 43.8% | OVCAR-3 ovarian 12.2% | HS 578T breast 20% | NCI/ADR-RES ovarian 49.8% | T-47D breast 19.3% | BT-549 breast 41.2% | SW-620 colon 32.4% | MCF7 breast 20.9% | HCT-116 colon 16.5% | HCC-2998 colon 72.2% | KM12 colon 26.6%

CCCCC/C=C/C(C)=C/C1CC(C)C/C=C/CCC(O)C(OC(N)=O)CCC(C)CC(O)C(C)C(=O)O1 (centres undefined)
inactive: RPMI-8226 leukemia 56.3% | OVCAR-8 ovarian 98.5% | OVCAR-5 ovarian 102% | OVCAR-4 ovarian 107% | SK-OV-3 ovarian 111% | IGROV1 ovarian 87.3% | OVCAR-3 ovarian 129% | HS 578T breast 94% | NCI/ADR-RES ovarian 96% | T-47D breast 91.6% | BT-549 breast 120% | MDA-MB-435 melanoma 50.6% | SW-620 colon 103% | MCF7 breast 86.5% | HCT-116 colon 94.1% | HCC-2998 colon 52.3% | KM12 colon 102%

CCN(CC)c1ccc(C(=O)c2ccccc2)cc1
inactive: RPMI-8226 leukemia 95.8% | OVCAR-8 ovarian 97% | OVCAR-5 ovarian 100% | OVCAR-4 ovarian 97.3% | SK-OV-3 ovarian 98.6% | IGROV1 ovarian 89.8% | OVCAR-3 ovarian 103% | HS 578T breast 102% | NCI/ADR-RES ovarian 89.4% | T-47D breast 83.3% | BT-549 breast 109% | MDA-MB-435 melanoma 105% | SW-620 colon 102% | MCF7 breast 98.7% | HCT-116 colon 91.3% | HCC-2998 colon 107% | KM12 colon 101%

Brc1ccc2[nH]cc(-c3cncn3CCc3ccccc3)c2c1
inactive: RPMI-8226 leukemia 29.7% | OVCAR-8 ovarian 66.9% | OVCAR-5 ovarian 71% | OVCAR-4 ovarian 25.9% | SK-OV-3 ovarian 64.9% | IGROV1 ovarian 76.9% | OVCAR-3 ovarian 36.7% | HS 578T breast 12.8% | NCI/ADR-RES ovarian 49.6% | T-47D breast 22.9% | BT-549 breast 41.3% | MDA-MB-435 melanoma 57.5% | SW-620 colon 72.2% | MCF7 breast 48.9% | HCT-116 colon 43% | HCC-2998 colon 72.5% | KM12 colon 68%

Cc1nc(N)nc(N[C@@H](C)c2nc3cccc(NCc4ccc(C(=O)NO)cc4)c3c(=O)n2-c2ccccc2)n1
inactive: RPMI-8226 leukemia 17.2% | OVCAR-8 ovarian 70.3% | OVCAR-5 ovarian 90.5% | OVCAR-4 ovarian 92.2% | SK-OV-3 ovarian 86.7% | IGROV1 ovarian 69.5% | OVCAR-3 ovarian 85.9% | HS 578T breast 72.1% | NCI/ADR-RES ovarian 103% | T-47D breast 22.3% | BT-549 breast 99% | MDA-MB-435 melanoma 64.7% | SW-620 colon 49.5% | MCF7 breast 74.9% | HCT-116 colon 56.3% | HCC-2998 colon 98% | KM12 colon 92.9%

COc1ccc(C(=O)CC#N)cc1
inactive: RPMI-8226 leukemia 110% | OVCAR-8 ovarian 103% | OVCAR-5 ovarian 105% | OVCAR-4 ovarian 107% | SK-OV-3 ovarian 112% | IGROV1 ovarian 123% | OVCAR-3 ovarian 112% | HS 578T breast 110% | NCI/ADR-RES ovarian 111% | T-47D breast 104% | BT-549 breast 107% | MDA-MB-435 melanoma 132% | SW-620 colon 107% | MCF7 breast 96.7% | HCT-116 colon 106% | HCC-2998 colon 112% | KM12 colon 108%

CCN(CC)CC[n+]1cc2cc(OC)c(OC)cc2c2ccc3cc4c(cc3c21)OCO4
active: RPMI-8226 leukemia -32.7% | OVCAR-8 ovarian -82.8% | OVCAR-5 ovarian 6.85% | OVCAR-4 ovarian 1.21% | SK-OV-3 ovarian -10.7% | IGROV1 ovarian -44.1% | HS 578T breast -4.12% | BT-549 breast -4.72% | SW-620 colon 9.98% | HCT-116 colon -83% | KM12 colon -82.2%
inactive: OVCAR-3 ovarian 13.4% | NCI/ADR-RES ovarian 70.5% | T-47D breast 16.2% | MDA-MB-435 melanoma 24.6% | MCF7 breast 11.5% | HCC-2998 colon 18.7%

COc1cc(/C=C\c2cc(OC)c(OC)c(OC)c2)cc(N)c1OC
inactive: RPMI-8226 leukemia 89.7% | OVCAR-8 ovarian 89.3% | OVCAR-5 ovarian 87.7% | OVCAR-4 ovarian 128% | SK-OV-3 ovarian 92.2% | IGROV1 ovarian 74.6% | OVCAR-3 ovarian 99.6% | HS 578T breast 90.1% | NCI/ADR-RES ovarian 69.7% | T-47D breast 82.8% | BT-549 breast 75.9% | SW-620 colon 75% | MCF7 breast 85.4% | HCT-116 colon 79.1% | HCC-2998 colon 73.1% | KM12 colon 54.9%
active: MDA-MB-435 melanoma 1.87%

Cc1ccc(-c2nc3ccccn3c2/C=C2/C(=O)Nc3cc(Cl)ccc32)cc1
active: MDA-MB-435 melanoma -12.7%
inactive: RPMI-8226 leukemia 93.6% | OVCAR-8 ovarian 91.7% | OVCAR-5 ovarian 101% | OVCAR-4 ovarian 74.7% | SK-OV-3 ovarian 94.4% | IGROV1 ovarian 81.3% | OVCAR-3 ovarian 93.7% | HS 578T breast 101% | NCI/ADR-RES ovarian 27% | T-47D breast 74.6% | BT-549 breast 70.9% | SW-620 colon 49% | MCF7 breast 33.5% | HCT-116 colon 26.5% | HCC-2998 colon 92.2% | KM12 colon 31.9%

COc1ccc2c(c1)oc1c(C)c3c(c(C)c12)C(=O)N(N)C3=O
inactive: SR leukemia 26.2% | OVCAR-8 ovarian 26.9% | OVCAR-5 ovarian 40.4% | SK-OV-3 ovarian 61.2% | IGROV1 ovarian 26.8% | HS 578T breast 19.1% | NCI/ADR-RES ovarian 28.6% | T-47D breast 44.3% | MDA-MB-435 melanoma 36.8% | SW-620 colon 29.4% | MCF7 breast 57.3% | HCC-2998 colon 64.6% | KM12 colon 22%
active: OVCAR-4 ovarian -20.8% | BT-549 breast -43.5% | HCT-116 colon -13%

Nc1n[nH]c2cccc(C#Cc3cccc(C(=O)Nc4cccc(C(F)(F)F)c4)c3)c12
inactive: RPMI-8226 leukemia 58.9% | OVCAR-8 ovarian 76.3% | OVCAR-5 ovarian 57.6% | OVCAR-4 ovarian 66.2% | SK-OV-3 ovarian 59.6% | IGROV1 ovarian 30.3% | OVCAR-3 ovarian 73.8% | HS 578T breast 40.5% | NCI/ADR-RES ovarian 80.6% | T-47D breast 46.9% | BT-549 breast 84.9% | MDA-MB-435 melanoma 52.5% | SW-620 colon 55.9% | MCF7 breast 71.6% | HCT-116 colon 27.5% | HCC-2998 colon 62% | KM12 colon 46.7%

COc1cc(CC(=O)c2ccc(O)c(OC)c2)ccc1O
inactive: RPMI-8226 leukemia 97.9% | OVCAR-8 ovarian 97.9% | OVCAR-5 ovarian 97.9% | OVCAR-4 ovarian 103% | SK-OV-3 ovarian 99.7% | IGROV1 ovarian 111% | OVCAR-3 ovarian 105% | HS 578T breast 98.5% | NCI/ADR-RES ovarian 100% | T-47D breast 89.6% | BT-549 breast 110% | MDA-MB-435 melanoma 112% | SW-620 colon 102% | MCF7 breast 96.9% | HCT-116 colon 100% | HCC-2998 colon 103% | KM12 colon 103%

Cn1cc(-c2nc(-c3c[nH]c4c(Cl)nccc34)cs2)c2cc(Br)ccc21
inactive: RPMI-8226 leukemia 78.6% | OVCAR-8 ovarian 80.2% | OVCAR-5 ovarian 97.6% | OVCAR-4 ovarian 90.5% | SK-OV-3 ovarian 95.6% | IGROV1 ovarian 102% | OVCAR-3 ovarian 111% | HS 578T breast 85.6% | NCI/ADR-RES ovarian 97.6% | T-47D breast 39.1% | BT-549 breast 95.7% | MDA-MB-435 melanoma 79.4% | SW-620 colon 98.6% | MCF7 breast 77.4% | HCT-116 colon 88.8% | HCC-2998 colon 114% | KM12 colon 86.2%

COc1ccc(-c2cnc3c(-c4cccc5ncccc45)cnn3c2)cc1
active: OVCAR-4 ovarian 6.3%
inactive: RPMI-8226 leukemia 68.1% | OVCAR-8 ovarian 26.8% | OVCAR-5 ovarian 82.1% | SK-OV-3 ovarian 24.4% | IGROV1 ovarian 45.1% | OVCAR-3 ovarian 57.7% | HS 578T breast 25.4% | NCI/ADR-RES ovarian 45.4% | T-47D breast 45.7% | BT-549 breast 37.1% | MDA-MB-435 melanoma 58% | SW-620 colon 73.8% | MCF7 breast 72.2% | HCT-116 colon 11.9% | HCC-2998 colon 90.7% | KM12 colon 69.3%

— PubChem BioAssay (NCI)
